Results: PubChem BioAssay (EPA / NIEHS)
The source made the active and inactive calls. The calls were made as follows: active = hit-call score of the fitted dose curve at least 0.9, where 1 is the maximum; inactive = score below 0.9.

Experiments:
Details in all cases: mRNA level, 48 h; actives raise or lower the signal
[1] = read-out: ATP-citrate lyase (ACLY), ACLY (gene 47); test: LTEA_HepaRG_ACLY: Life Technologies and Expression Analysis (LTEA) Assay for ATP-citrate lyase (ACLY) using HepaRG (AID 2283466)
Procedure, shortened: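 HepaRG, 48 h exposure, 8-pt half-log dilutions (top 100 uM), 0.5% DMSO. Readout: ACLY mRNA, TaqMan qRT-PCR, housekeeping-normalized (ACTB/GAPDH/POLR2A). Bidirectional curve fit vs DMSO.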

[2] = read-out: Peroxisomal acyl-coenzyme A oxidase 1 (ACOX1) gene, ACOX1 (gene 51); test: LTEA_HepaRG_ACOX1: Life Technologies and Expression Analysis (LTEA) Assay for Peroxisomal acyl-coenzyme A oxidase 1 (ACOX1) gene using HepaRG (AID 2283467)
Procedure, shortened: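 Measured by qRT-PCR against three housekeeping genes: ACOX1 transcript change in human HepaRG cells after 48 h dosing. Concentrations ran up to 100 uM in half-log steps. Curves were fitted bidirectionally relative to 0.5% DMSO.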

[3] = read-out: Bcl-2 (BAD) gene, BAD (gene 572); test: LTEA_HepaRG_BAD: Life Technologies and Expression Analysis (LTEA) Assay for Bcl-2 (BAD) gene using HepaRG (AID 2283469)
Procedure, shortened: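 BAD transcript change, measured by qRT-PCR against three housekeeping genes and fitted in both directions relative to 0.5% DMSO, after 48 h chemical treatment of human HepaRG liver cells at concentrations up to 100 uM.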

[4] = read-out: Bcl-2 (BAX) gene, BAX (gene 581); test: LTEA_HepaRG_BAX: Life Technologies and Expression Analysis (LTEA) Assay for Bcl-2 (BAX) gene using HepaRG (AID 2283470)
Procedure, shortened: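 HepaRG (human liver), 48 h exposure, duplicate wells. 8-pt curve, half-log from 100 uM, 0.5% DMSO. BAX transcript by TaqMan qRT-PCR; ACTB/GAPDH/POLR2A normalization; gain or loss vs DMSO baseline.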

[5] = read-out: adenosine kinase (ADK) gene, ADK (gene 132); test: LTEA_HepaRG_ADK: Life Technologies and Expression Analysis (LTEA) Assay for adenosine kinase (ADK) gene using HepaRG (AID 2283471)
Procedure, shortened: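 Differentiated HepaRG cells dosed 48 h in serum-free induction medium, 0.5% DMSO vehicle, eight half-log concentrations from 100 uM, in duplicate. ADK mRNA by TaqMan qRT-PCR normalised to ACTB, GAPDH, POLR2A; bidirectional fit versus DMSO.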

[6] = read-out: Alpha-fetoprotein (AFP) gene, AFP (gene 174); test: LTEA_HepaRG_AFP: Life Technologies and Expression Analysis (LTEA) Assay for Alpha-fetoprotein (AFP) gene using HepaRG (AID 2283472)
Procedure, shortened: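 HepaRG, single lot; 48 h post-plating -> serum-free induction medium; cpd 8-pt, 100 uM top, half-log, 0.5% DMSO, duplicate, 48 h. RNA -> qRT-PCR AFP, norm ACTB/GAPDH/POLR2A. Bidirectional fit vs DMSO.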

[7] = read-out: BCL2L11 (gene 10018); test: LTEA_HepaRG_BCL2L11: Life Technologies and Expression Analysis (LTEA) Assay for Bcl-2 (BCL2L11) gene using HepaRG (AID 2283473)
Procedure, shortened: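 HepaRG, 48 h exposure, 8-pt half-log series from 100 uM in 0.5% DMSO, duplicates; qRT-PCR (Fluidigm TaqMan) for BCL2L11, housekeeping-normalized; bidirectional curve fit relative to DMSO baseline.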

[8] = read-out: Apolipoprotein A-V (APOA5) gene, APOA5 (gene 116519); test: LTEA_HepaRG_APOA5: Life Technologies and Expression Analysis (LTEA) Assay for Apolipoprotein A-V (APOA5) gene using HepaRG (AID 2283474)
Procedure, shortened: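 HepaRG, 48 h chemical exposure in serum-free induction medium, 8-pt half-log series (top 100 uM), 0.5% DMSO vehicle, duplicates. Readout: APOA5 mRNA by qRT-PCR, housekeeping-normalized; bidirectional fit vs DMSO baseline.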

[9] = read-out: Apoptosis regulator Bcl-2 (Homo sapiens) (UniProt P10415); test: LTEA_HepaRG_BCL2: Life Technologies and Expression Analysis (LTEA) Assay for Bcl-2 gene using HepaRG (AID 2283475)
Procedure, shortened: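 HepaRG, plated 48 h then switched to serum-free induction medium; dosed 48 h, 8 conc. (max 100 uM, half-log steps), duplicate, 0.5% DMSO. Lysis in RLT, RNA isolated, TaqMan qRT-PCR for BCL2; ACTB/GAPDH/POLR2A normalisation; bidirectional fit vs DMSO.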

[10] = read-out: Bcl-2 (BID) gene, BID (gene 637); test: LTEA_HepaRG_BID: Life Technologies and Expression Analysis (LTEA) Assay for Bcl-2 (BID) gene using HepaRG (AID 2283476)
Procedure, shortened: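 Transcript levels of BID, measured by qRT-PCR and normalized to three housekeeping genes, were fitted bidirectionally against DMSO controls. Cells were HepaRG, dosed 48 h at up to 100 uM.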

[11] = read-out: Caspase-3 (Homo sapiens) (UniProt P42574); test: LTEA_HepaRG_CASP3: Life Technologies and Expression Analysis (LTEA) Assay for cysteine-aspartic acid protease (CASP3) using HepaRG (AID 2283477)
Procedure, shortened: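 HepaRG, 48 h exposure, 8 conc. (top 100 uM, half-log steps, duplicate), 0.5% DMSO vehicle; qRT-PCR of CASP3 transcript, housekeeping-normalised (ACTB/GAPDH/POLR2A); bidirectional curve fit vs DMSO baseline.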

[12] = read-out: Cytochrome P450 (CYP24A1), CYP24A1 (gene 1591); test: LTEA_HepaRG_CYP24A1: Life Technologies and Expression Analysis (LTEA) Assay for Cytochrome P450 (CYP24A1) using HepaRG (AID 2283478)
Procedure, shortened: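 qRT-PCR read-out: CYP24A1 transcript levels normalized to three housekeeping genes, bidirectional curve fits against 0.5% DMSO baseline. Human HepaRG cells treated 48 h with chemicals at eight concentrations from 100 uM in half-log steps.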

[13] = read-out: Cytochrome P450 (CYP1A2), CYP1A2 (gene 1544); test: LTEA_HepaRG_CYP1A2: Life Technologies and Expression Analysis (LTEA) Assay for Cytochrome P450 (CYP1A2) using HepaRG (AID 2283479)
Procedure, shortened: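 HepaRG, 48 h exposure, top 100 uM, half-log 8-pt, 0.5% DMSO vehicle, duplicates. Readout: TaqMan qRT-PCR of CYP1A2 mRNA, housekeeping-normalized (ACTB/GAPDH/POLR2A). Gain/loss fit relative to DMSO baseline.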

[14] = read-out: cysteine-aspartic acid protease (CASP8), CASP8 (gene 841); test: LTEA_HepaRG_CASP8: Life Technologies and Expression Analysis (LTEA) Assay for cysteine-aspartic acid protease (CASP8) using HepaRG (AID 2283480)
Procedure, shortened: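 HepaRG, 48 h exposure, duplicate wells; 8 conc, half-log from 100 uM, 0.5% DMSO. Serum-free induction medium. CASP8 mRNA by TaqMan qRT-PCR, norm. ACTB/GAPDH/POLR2A; gain/loss fitted vs DMSO.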

[15] = read-out: Cytochrome P450 (CYP2B6), CYP2B6 (gene 1555); test: LTEA_HepaRG_CYP2B6: Life Technologies and Expression Analysis (LTEA) Assay for Cytochrome P450 (CYP2B6) using HepaRG (AID 2283481)
Procedure, shortened: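 Read-out is CYP2B6 mRNA by TaqMan qRT-PCR, normalized to three housekeeping genes and fitted bidirectionally against 0.5% DMSO baseline. Human HepaRG cells received test chemicals for 48 h, top concentration 100 uM, half-log dilutions.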

[16] = read-out: Cytochrome P450 2C19 (Homo sapiens) (UniProt P33261); test: LTEA_HepaRG_CYP2C19: Life Technologies and Expression Analysis (LTEA) Assay for CYP2C19 using HepaRG (AID 2283482)
Procedure, shortened: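 HepaRG, 48 h chemical exposure, 8-pt half-log series from 100 uM in 0.5% DMSO, duplicates. Readout: CYP2C19 mRNA by TaqMan qRT-PCR, housekeeping-normalized. Bidirectional fit vs DMSO baseline; phenobarbital 1mM as induction control.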

[17] = read-out: CYP2C8 (gene 1558); test: LTEA_HepaRG_CYP2C8: Life Technologies and Expression Analysis (LTEA) Assay for CYP2C8 using HepaRG (AID 2283483)
Procedure, shortened: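 CYP2C8 mRNA induction or loss, by qRT-PCR normalized to ACTB/GAPDH/POLR2A, is read in HepaRG cells after 48 h treatment. Concentrations run from 100 uM down in half-log dilutions, with 0.5% DMSO as vehicle and baseline.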

[18] = read-out: CYP2C9 (gene 1559); test: LTEA_HepaRG_CYP2C9: Life Technologies and Expression Analysis (LTEA) Assay for CYP2C9 using HepaRG (AID 2283484)
Procedure, shortened: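 Cells plated 48 h, switched to serum-free induction medium, then treated in duplicate for 48 h at eight concentrations (max 100 uM, 0.5% DMSO). RNA then analysed by qRT-PCR for CYP2C9; curves fitted in both directions relative to DMSO.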

[19] = read-out: CYP2E1 (gene 1571); test: LTEA_HepaRG_CYP2E1: Life Technologies and Expression Analysis (LTEA) Assay for CYP2E1 using HepaRG (AID 2283485)
Procedure, shortened: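 Human liver line HepaRG, plated 48 h, then serum-free induction medium + chemical x 48 h; 8-pt CRC from 100 uM, half-log, 0.5% DMSO, n=2. Readout: CYP2E1 mRNA qRT-PCR vs ACTB/GAPDH/POLR2A; bidirectional fit vs DMSO.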

[20] = read-out: Alkaline Phosphatase, Placental (ALPP) gene, ALPP (gene 250); test: LTEA_HepaRG_ALPP: Life Technologies and Expression Analysis (LTEA) Assay for Alkaline Phosphatase, Placental (ALPP) gene using HepaRG (AID 2283468)
Procedure, shortened: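 qRT-PCR readout of ALPP mRNA (Fluidigm TaqMan), normalized to ACTB/GAPDH/POLR2A, after 48 h chemical exposure of HepaRG cells; 8-point half-log series, top 100 uM, 0.5% DMSO vehicle. Bidirectional curve fit versus DMSO baseline.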

Measured: AC50

Sequence of Caspase-3 (Homo sapiens) (P42574 whole entry, looked up): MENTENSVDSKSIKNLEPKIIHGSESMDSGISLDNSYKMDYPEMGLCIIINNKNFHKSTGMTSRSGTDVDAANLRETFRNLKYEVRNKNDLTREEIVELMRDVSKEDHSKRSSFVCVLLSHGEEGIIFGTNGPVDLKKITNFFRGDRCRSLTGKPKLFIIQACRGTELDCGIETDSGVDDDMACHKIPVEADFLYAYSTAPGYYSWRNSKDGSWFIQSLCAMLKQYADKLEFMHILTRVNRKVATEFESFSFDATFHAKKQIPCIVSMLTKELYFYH
Sequence of Apoptosis regulator Bcl-2 (Homo sapiens) (P10415 whole entry, looked up): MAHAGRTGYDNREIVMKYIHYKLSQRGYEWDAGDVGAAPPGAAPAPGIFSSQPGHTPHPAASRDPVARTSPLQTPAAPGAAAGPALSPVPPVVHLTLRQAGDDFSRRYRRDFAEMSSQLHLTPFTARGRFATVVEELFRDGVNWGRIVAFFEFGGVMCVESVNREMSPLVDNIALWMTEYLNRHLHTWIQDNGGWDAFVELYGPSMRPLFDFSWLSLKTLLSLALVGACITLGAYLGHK
Sequence of Cytochrome P450 2C19 (Homo sapiens) (P33261 whole entry, looked up): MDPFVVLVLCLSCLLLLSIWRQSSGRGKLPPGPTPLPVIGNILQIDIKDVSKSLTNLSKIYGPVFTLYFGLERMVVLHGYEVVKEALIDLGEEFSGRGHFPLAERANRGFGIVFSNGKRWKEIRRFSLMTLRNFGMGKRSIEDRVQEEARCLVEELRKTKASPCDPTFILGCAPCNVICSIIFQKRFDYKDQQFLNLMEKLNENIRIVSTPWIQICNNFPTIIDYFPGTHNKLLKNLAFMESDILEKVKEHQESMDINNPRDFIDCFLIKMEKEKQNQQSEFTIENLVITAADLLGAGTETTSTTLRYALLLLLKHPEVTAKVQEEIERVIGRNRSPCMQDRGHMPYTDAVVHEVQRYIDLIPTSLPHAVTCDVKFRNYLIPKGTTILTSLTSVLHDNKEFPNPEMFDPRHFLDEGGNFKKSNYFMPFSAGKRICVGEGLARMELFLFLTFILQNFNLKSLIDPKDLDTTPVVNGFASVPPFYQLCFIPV

CCCCOC(=O)CC(CC(=O)OCCCC)(OC(C)=O)C(=O)OCCCC
not listed: [20]
inactive: all other assays above

CC(O)CC(C)(C)O (centres undefined)
not listed: [1]
inactive: all other assays above

CCCCCCCCCC(=O)O
inactive: all assays above

CCO[Si](CCCNC(N)=O)(OCC)OCC
not listed: [13] | [20]
inactive: all other assays above

CCCCCCCC[Si](OCC)(OCC)OCC
not listed: [20]
inactive: all other assays above

CCCCCCCCOc1ccc(C(=O)c2ccccc2)c(O)c1
active: [13] 50 µM | [15] 50 µM
not listed: [20]
inactive: all other assays above
